About 14,000 (4.5%) of roughly 310,000 compounds showed an effect of 50% or more. Effects have a minus sign here. Only a selection was taken, and strong results are over-represented in it overall.
Each compound was assayed against human ether-à-go-go-related gene (hERG) potassium channel (human, UniProt Q12809) (assay: primary screen, population patch clamp on CHO cells stably expressing hERG; higher = less effect of the substance).
Sequence of human ether-à-go-go-related gene (hERG) potassium channel (Q12809 whole entry, looked up): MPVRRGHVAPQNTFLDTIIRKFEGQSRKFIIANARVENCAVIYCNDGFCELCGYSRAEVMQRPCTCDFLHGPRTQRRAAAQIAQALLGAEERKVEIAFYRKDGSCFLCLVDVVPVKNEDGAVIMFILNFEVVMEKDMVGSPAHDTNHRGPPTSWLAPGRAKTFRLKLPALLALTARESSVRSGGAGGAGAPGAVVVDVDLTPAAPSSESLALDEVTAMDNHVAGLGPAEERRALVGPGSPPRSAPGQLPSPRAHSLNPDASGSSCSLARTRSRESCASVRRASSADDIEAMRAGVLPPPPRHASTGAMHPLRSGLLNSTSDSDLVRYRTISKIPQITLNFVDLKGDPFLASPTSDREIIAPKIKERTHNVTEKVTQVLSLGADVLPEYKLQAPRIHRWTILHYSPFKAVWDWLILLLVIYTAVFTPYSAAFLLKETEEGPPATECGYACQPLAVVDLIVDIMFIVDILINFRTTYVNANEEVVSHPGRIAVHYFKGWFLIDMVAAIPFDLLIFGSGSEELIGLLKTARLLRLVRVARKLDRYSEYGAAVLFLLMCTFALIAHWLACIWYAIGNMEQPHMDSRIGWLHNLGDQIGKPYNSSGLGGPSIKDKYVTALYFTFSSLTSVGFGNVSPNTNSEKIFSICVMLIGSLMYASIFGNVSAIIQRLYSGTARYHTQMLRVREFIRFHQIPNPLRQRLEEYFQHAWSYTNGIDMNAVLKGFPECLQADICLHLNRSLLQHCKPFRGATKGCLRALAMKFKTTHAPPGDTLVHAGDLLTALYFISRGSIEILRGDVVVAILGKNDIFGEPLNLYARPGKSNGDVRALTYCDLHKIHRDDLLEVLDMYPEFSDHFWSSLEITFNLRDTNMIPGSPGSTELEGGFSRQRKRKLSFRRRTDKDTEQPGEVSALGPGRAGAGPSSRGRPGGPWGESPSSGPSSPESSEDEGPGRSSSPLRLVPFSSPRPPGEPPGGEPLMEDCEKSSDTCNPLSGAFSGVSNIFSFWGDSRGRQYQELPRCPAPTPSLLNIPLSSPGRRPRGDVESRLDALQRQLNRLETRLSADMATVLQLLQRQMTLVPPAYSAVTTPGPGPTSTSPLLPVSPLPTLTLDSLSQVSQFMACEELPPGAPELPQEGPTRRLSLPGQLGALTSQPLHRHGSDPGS
In the case of `COc1cc2c(cc1OC)C(c1cccs1)N(C(=S)NC(C)C)CC2` (stereo not shown), the “hERG current change (%, negative = inhibition) at 10uM” value is reported as -40%.
With `C=CCn1c(CNC(=O)c2cccs2)n[nH]c1=S` the “hERG current change (%, negative = inhibition) at 10uM” value was 15.5%.
With `Cc1nnc(NC(=O)CN2CCN(Cc3ccccc3Cl)CC2)s1` the “hERG current change (%, negative = inhibition) at 10uM” value was 6.08%.
In the case of `O=C(COc1ccccc1Cl)N1CCN(c2ccc(F)cc2)CC1`, the “hERG current change (%, negative = inhibition) at 10uM” value is reported as -6.04%.
With `S=c1[nH]nc(Cc2cccs2)n1-c1ccccc1` the “hERG current change (%, negative = inhibition) at 10uM” value was 16.2%.
With `CCOc1ccc(NC(=O)[C@@H]2CCCN2C(=O)c2cccs2)cc1S(=O)(=O)N1CCOCC1` the “hERG current change (%, negative = inhibition) at 10uM” value was 6.27%.
With `Cc1cc(C(=O)N2CCN(c3ccc(C(F)(F)F)cn3)CC2)c(C)o1` the “hERG current change (%, negative = inhibition) at 10uM” value was -21.4%.
For `CCCN(CCC)CC(O)CN(c1cc([N+](=O)[O-])ccc1OC)S(=O)(=O)c1ccccc1.Cl` (stereo not shown), the “hERG current change (%, negative = inhibition) at 10uM” value was -60.4%.
In the case of `O=C(COC(=O)c1ccccc1F)NNC(=O)c1ccccc1`, the “hERG current change (%, negative = inhibition) at 10uM” value is reported as 8.17%.
For `Cc1c(C(=O)C(=O)NCCc2ccc(S(N)(=O)=O)cc2)c2ccccc2n1C`, the “hERG current change (%, negative = inhibition) at 10uM” value was -13.4%.
In the case of `Cc1sc2nc(CN3CCCC3)nc(N3CCN(S(=O)(=O)c4cccc(F)c4)CC3)c2c1C`, the “hERG current change (%, negative = inhibition) at 10uM” value is reported as -70.1%.
In the case of `CCCCCSc1cc(OC)c(CCNC)cc1OC.O=C(O)/C=C\C(=O)O`, the “hERG current change (%, negative = inhibition) at 10uM” value is reported as -48.2%.
In the case of `Cl.O=[N+]([O-])c1ccc2ncnc(N3CCN(Cc4ccc5c(c4)OCO5)CC3)c2c1`, the “hERG current change (%, negative = inhibition) at 10uM” value is reported as -24.6%.
In the case of `O=C(Nc1ccccc1SCC1CSc2nc3ccccc3c(=O)n21)c1ccccc1Cl` (stereo not shown), the “hERG current change (%, negative = inhibition) at 10uM” value is reported as -70.5%.
In the case of `Cn1nnc2cc(C(=O)Nc3ccc(Cl)cc3)ccc21`, the “hERG current change (%, negative = inhibition) at 10uM” value is reported as -3.78%.
For `COc1ccc(N2CCN(CC(O)COc3ccc([N+](=O)[O-])cc3)CC2)cc1.Cl` (stereo not shown), the “hERG current change (%, negative = inhibition) at 10uM” value was -62.5%.
With `Cc1ccc(-c2nnc(OCc3nc4ccccc4n3C)c3ccccc23)cc1` the “hERG current change (%, negative = inhibition) at 10uM” value was -12%.
In the case of `Cc1cccc(C)c1NC(=S)N(CCc1ccncc1)C(C)C`, the “hERG current change (%, negative = inhibition) at 10uM” value is reported as -1.45%.
In the case of `O=C(Nc1cc(Cl)cc(Cl)c1)N1CCCN(Cc2ccccc2)CC1`, the “hERG current change (%, negative = inhibition) at 10uM” value is reported as -76.3%.
`COc1ccc(/C=C2/C(=O)OCc3cc(OC)c(OC)cc32)c(OC)c1` was tested, and the “hERG current change (%, negative = inhibition) at 10uM” value was -27.8%.
With `Cc1ccc(N2C(=O)c3cccc4c(C(=O)O)ccc(c34)C2=O)cc1` the “hERG current change (%, negative = inhibition) at 10uM” value was 8.57%.
`CCN1CCN(c2ccc(NC(=O)c3cccnc3)cc2Cl)CC1` was tested, and the “hERG current change (%, negative = inhibition) at 10uM” value was -16.8%.
With `O=C(NCCCN1CCOCC1)c1cc(-c2ccc(Br)cc2)nc2ccccc12` the “hERG current change (%, negative = inhibition) at 10uM” value was -39.7%.
`COCCn1c(-c2ccco2)nc2nc3ccccc3nc21` was tested, and the “hERG current change (%, negative = inhibition) at 10uM” value was 2.99%.
`CSCCC(NC(=O)COc1ccccc1)C(=O)N(C)Cc1ccc(Cl)cc1Cl` (stereo not shown) was tested, and the “hERG current change (%, negative = inhibition) at 10uM” value was -24.5%.
In the case of `Nc1nonc1-n1nnc(C(=O)N/N=C/c2ccc(Br)cc2)c1CSC1=NCCS1`, the “hERG current change (%, negative = inhibition) at 10uM” value is reported as -3.36%.
With `CCOC(=O)c1cnc(Nc2nc3ccccc3o2)nc1CSc1nnc(C)s1` the “hERG current change (%, negative = inhibition) at 10uM” value was -5.06%.
For `C=C(C)CSc1nnc([C@H](CCSC)NC(=O)OC(C)(C)C)o1`, the “hERG current change (%, negative = inhibition) at 10uM” value was -14.3%.
For `CCC1(O)CC(C(=O)OC)=NN1C(=O)c1ccccc1` (stereo not shown), the “hERG current change (%, negative = inhibition) at 10uM” value was 7.94%.
`O=C(COc1ccc(Cl)cc1)N(Cc1ccco1)C1CCS(=O)(=O)C1` (stereo not shown) was tested, and the “hERG current change (%, negative = inhibition) at 10uM” value was -20.5%.
In the case of `CC(C)(O[C@@H]1O[C@H](CO)[C@@H](O)[C@H](O)[C@H]1O)[C@@H]1CC=C(C(=O)O)CC1`, the “hERG current change (%, negative = inhibition) at 10uM” value is reported as 15.5%.
In the case of `CCCCNC(=O)c1cc([N+](=O)[O-])[nH]n1`, the “hERG current change (%, negative = inhibition) at 10uM” value is reported as 19.1%.
For `CCC(=NCCCn1ccnc1)c1c(O)n(Cc2ccccc2)c(=O)[nH]c1=O`, the “hERG current change (%, negative = inhibition) at 10uM” value was -68%.
With `O=C(Nc1ccc(N2CCOCC2)c(Cl)c1)c1cccc(F)c1` the “hERG current change (%, negative = inhibition) at 10uM” value was -21.2%.
In the case of `Cc1cnc(CN(C)Cc2c(C(=O)N3CCCCCCC3)nc3ccc(Cl)cn23)[nH]1`, the “hERG current change (%, negative = inhibition) at 10uM” value is reported as -29%.
In the case of `O=C(NCc1cccc(F)c1)C1CCC(=O)N(CC2CCCCC2)C1` (stereo not shown), the “hERG current change (%, negative = inhibition) at 10uM” value is reported as -9.08%.
`CN1CCc2[nH]c3ccc(C(=O)NN)cc3c2C1` was tested, and the “hERG current change (%, negative = inhibition) at 10uM” value was 5.22%.
`CC(C)(SC(=S)N1CCCCCC1)C(=O)O` was tested, and the “hERG current change (%, negative = inhibition) at 10uM” value was 24.3%.
For `CC(CN1CCCCC1)C(=O)NNC(=O)C12CC3CC(CC(C3)C1)C2` (stereo not shown), the “hERG current change (%, negative = inhibition) at 10uM” value was 3.74%.
`O=C(Nc1ccc(S(=O)(=O)N2C[C@@H]3C[C@@H](C2)c2cccc(=O)n2C3)cc1)c1ccc(F)cc1` was tested, and the “hERG current change (%, negative = inhibition) at 10uM” value was -2.39%.
In the case of `CCN(CC)C(=O)CCc1nnc(CCc2c[nH]c3ccccc23)o1`, the “hERG current change (%, negative = inhibition) at 10uM” value is reported as 6.93%.
In the case of `O=S(=O)(c1ccccc1F)N1CCN(Cc2cc3c(cc2O)OCO3)CC1`, the “hERG current change (%, negative = inhibition) at 10uM” value is reported as -11.8%.
In the case of `CCOc1ccc(NS(=O)(=O)c2cc(C(=O)N3CCN(C(C)=O)CC3)ccc2Cl)cc1`, the “hERG current change (%, negative = inhibition) at 10uM” value is reported as 12.6%.
With `Cc1ccc(CN2CCN(C(=O)CCc3ccccc3)CC2)cc1` the “hERG current change (%, negative = inhibition) at 10uM” value was -19.1%.
In the case of `COc1ccc(S(=O)(=O)N2CCCCC2)cc1NC(=O)CSc1ncnc2ccccc12`, the “hERG current change (%, negative = inhibition) at 10uM” value is reported as -51.2%.
In the case of `Cc1ccc(Cl)cc1N1CCN(C(=O)c2noc(C)c2[N+](=O)[O-])CC1`, the “hERG current change (%, negative = inhibition) at 10uM” value is reported as 1.15%.
With `Cc1ccc2oc(C(=O)NCC(c3ccco3)N(C)C)c(C)c2c1` (stereo not shown) the “hERG current change (%, negative = inhibition) at 10uM” value was -8.52%.
In the case of `CCN(Cc1ccncc1)C(=O)c1cc(COc2ccc(C)c(C)c2)on1`, the “hERG current change (%, negative = inhibition) at 10uM” value is reported as -69.5%.
In the case of `CCn1cc(CN2CCCC(C(=O)c3sccc3C)C2)cn1` (stereo not shown), the “hERG current change (%, negative = inhibition) at 10uM” value is reported as -27.3%.
`Cc1oc(-c2ccc(-c3ccccc3)cc2)nc1CN(C)C1CCOC1` (stereo not shown) was tested, and the “hERG current change (%, negative = inhibition) at 10uM” value was -55.8%.
`CC(C)NC(=O)C(=O)Nc1cc2c3c(c1)CCC(=O)N3CCC2` was tested, and the “hERG current change (%, negative = inhibition) at 10uM” value was 11.4%.
With `Cc1nc2cc(-c3cccc(F)c3)nn2c(C)c1CCC(=O)NC(C)CCc1ccco1` (stereo not shown) the “hERG current change (%, negative = inhibition) at 10uM” value was -70.6%.
For `O=C(COc1ccc2c3c(c(=O)oc2c1)CCC3)NC1CCCCC1`, the “hERG current change (%, negative = inhibition) at 10uM” value was 4.83%.
With `O=C(/C=C/c1ccc2c(c1)OCO2)Nc1cccnc1` the “hERG current change (%, negative = inhibition) at 10uM” value was -66.4%.
With `CN(C)/C=C/C(=O)c1ncc(C(F)(F)F)cc1Cl` the “hERG current change (%, negative = inhibition) at 10uM” value was 8.95%.

— article PMC4336329 (PLoS ONE, 2015)
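Further: peak tail current of the secondary pulse compared with the same well before compound.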
